AmpC no deterg – qHTS Inhibitors of AmpC Beta-Lactamase (assay without detergent). Potency, µM (top dose mostly 57.1 µM), inactives show at the highest dose activity change, negative = inhibition, most hits filed as inhibitors. 330,000 tested, 0.52% active. AID 485341, 2010. P00811. AmpC nitrocefin hydrolysis, absorbance 480 nm, 0.0001% Triton;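 note: plate controls were no compound for no effect and no enzyme for full effect; nearly all actives have a fitted effect of over 20% in size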
Target sequence (P00811 whole entry, looked up): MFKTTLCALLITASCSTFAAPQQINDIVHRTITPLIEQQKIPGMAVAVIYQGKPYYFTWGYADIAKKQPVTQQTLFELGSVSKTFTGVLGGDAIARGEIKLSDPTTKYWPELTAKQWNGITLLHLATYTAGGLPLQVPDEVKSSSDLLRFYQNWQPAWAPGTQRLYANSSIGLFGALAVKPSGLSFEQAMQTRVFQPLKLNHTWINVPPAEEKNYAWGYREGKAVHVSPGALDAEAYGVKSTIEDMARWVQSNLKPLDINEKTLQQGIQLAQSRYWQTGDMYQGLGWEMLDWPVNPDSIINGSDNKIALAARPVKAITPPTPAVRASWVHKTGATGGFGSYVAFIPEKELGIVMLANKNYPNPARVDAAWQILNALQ
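AmpC (5.3 nM in the dispensed reagent) in 20 mM phosphate pH 7.0 with 0.01% (detergent screen) or 0.0001% Triton X-100 was preincubated with compounds for 15 min at room temperature. Nitrocefin was then added from an 800 uM solution, and hydrolysis was followed at 480 nm.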
HCV inh – qHTS Assay for Inhibitors of Hepatitis C Virus (HCV) | Potency, µM (titrated, usually from 41.8 µM), for the others: at the highest dose activity change, negative = inhibition, hits mostly inhibitors | Huh7.5.1 HCVcc-Cre infection, luciferase reporter, 44 h | 340,000 tested, 3.4% active | AID 651820, 2012
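Luciferase read-out (15 sec integration) after a 15 min room-temperature substrate step quantifies HCVcc-Cre infection. Cells, 1,000 per well, had compound added 4 h post-plating, then virus at ~0.5 moi, and were cultured 44 h.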
AMA1 RON2 block – qHTS for Inhibitors of AMA1-RON; Towards Development of Antimalarial Drug Lead: Primary Screen. Plasmodium falciparum AMA1 (3D7) - RON2 peptide interaction. AlphaScreen AMA1-biotinylated RON2 peptide binding. Potency, µM (series often up to 58.2 µM), for inactives: at the top dose activity change, negative = inhibition, most hits filed as inhibitors. 360,000 tested, 0.2% active. AID 720542, 2013;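 note: 0% = vehicle wells and -100% = peptide control; nearly all actives have a fitted effect of over 45% in size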
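AMA1 (3D7) with his tag at 25 nM final met compounds first, then biotinylated RON2 peptide at 25 nM; detection used donor plus acceptor beads, 10 µg/mL apiece, read by AlphaScreen after 30 min at room temperature.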
Pf growth 48h – Primary qHTS for delayed death inhibitors of the malarial parasite plastid, 48 hour incubation; P. falciparum luciferase growth in erythrocytes, 48 h; Potency, µM (top dose mostly 28.7 µM), for inactives: at the top dose activity change, negative = inhibition, hits mostly inhibitors; 310,000 tested, 5.9% active; AID 504832, 2011
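First compound was added to culture medium, then infected red cells at 0.1% parasitemia and 2% hematocrit (final). After incubation at 37 C under 5% CO2, luciferase detection reagent was dispensed and light output recorded.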
AmpC inh detg – qHTS Inhibitors of AmpC Beta-Lactamase (assay with detergent) | P00811 | AmpC hydrolysis of nitrocefin, absorbance 480 nm, 0.01% Triton | Potency, µM (doses to about 114 µM), without a hit: at the top dose activity change, negative = inhibition, most hits filed as inhibitors | 370,000 tested, 0.041% active | AID 485294, 2010;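 note: 0% = no-compound wells and -100% = no-enzyme wells; nearly all actives have a fitted effect of over 25% in size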
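20 mM phosphate pH 7.0 + 0.01% (detergent screen) or 0.0001% Triton X-100; 5.3 nM AmpC reagent; cpd preinc 15 min RT; nitrocefin (800 uM stock) to start; A480 q20 s × 4 min; Activity was normalised to no-enzyme and no-compound control wells.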
Pf growth 96h – Primary qHTS for delayed death inhibitors of the malarial parasite plastid, 96 hour incubation; P. falciparum luciferase reporter growth, 96 h; Potency, µM (highest dose often 28.7 µM), for inactives: top-dose activity change, negative = inhibition, actives largely listed as inhibitors; 320,000 tested, 6.9% active
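Plates of compound plus infected erythrocytes (2% hematocrit, 0.05% parasitemia final) incubate 96 hours, 37 C, 5% CO2. Detection reagent added; reduced luminescence from the parasites' luciferase reporter flags inhibition.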
Numbers without * were called inactive; u = inconclusive; x = not tested or not shown; [ ] = dose if it differs, or a comment. Compounds with a hit are over-represented: about 11% of the library has one in this group of screens. Calls come from the whole dose curve; as a rule, active = well fitted curve in the direction sought with a large enough effect; inconclusive = small, poorly fitted or top-dose-only effect, or another doubt; inactive = no such curve, though single readings can be large; an effect the other way counts as inactive or inconclusive. Unless noted, % is set by controls: 0 for no effect and ±100 for the full control effect; potency is the fitted concentration of half-maximal effect.

SMILES | AmpC no deterg | HCV inh | AMA1 RON2 block | Pf growth 48h | AmpC inh detg | Pf growth 96h
O=C(NCCc1ccccc1)c1ccc2nc(-c3ccco3)c(-c3ccco3)nc2c1 | 16µM* | 11µM* | 1% | x | -9% | -14%
O=C(CCc1ccccc1)NCc1ccncc1 | 31% | 10% | 2% | 10% | -15% | 3.7µM*
CCOC(=O)N1CCN(c2ncnc3c2cnn3-c2ccc(Cl)cc2)CC1 | 6.3µM* | -9% | x | 44% | -2% | x
O=C(NCC1CCCO1)c1ccc2c(c1)C(=O)N(C1CCCCC1)C2=O (stereo not drawn) | 20% | -10% | -11% | 4% | 1% | u
COC(=O)c1ccccc1NC(=O)c1noc2c1CCCC2 | 19% | u | 10% | 30% | -12% | 9.3µM*
Cc1ccc2[nH]c3c(N4CCc5ccccc5C4)ncnc3c2c1 | -40% | 3.5µM* | -13% | u | -8% | u
CC(C)Cc1nc2oc3c(NCc4cccnc4)ncnc3c2c2c1CCC2 | 10% | u | -24% | u | -12% | u
Cc1cc2ccccc2nc1SCC(=O)N1CCCC1 | 37% | 1µM* | 3% | 16% | -12% | u
COc1cccc(NC(=O)CCN2CCN(c3ccccc3F)CC2)c1 | -3% | -8% | -6% | 18% | -1% | 12µM*
CN(CC(=O)NCc1ccc(Cl)cc1)S(=O)(=O)c1ccc2c(c1)c(=O)n(C)c(=O)n2C | x | x | x | x | -2% | x
Cc1ccc(C)n1-n1cnc2scc(-c3cccs3)c2c1=O | -50% | -26% | -7% | -20% | u | x
CCOC(=O)C1CCCN(C(=O)c2nn(-c3ccc(C)cc3)c(=O)n(C)c2=O)C1 (stereo not drawn) | x | x | x | x | 23% | x
CC(C)c1ccc(N(CC(=O)NCc2ccco2)C(=O)CCC(=O)Nc2ccccn2)cc1 | 46% | u | -3% | -3% | 1% | 0.74µM*
COc1ccccc1NC(=O)C1=C(C)Nc2nc(SCc3ccccc3Cl)nn2C1c1ccccn1 (stereo not drawn) | x | x | x | x | 1% | x
CN(C)CCCN1c2ccccc2Sc2ccc(C(F)(F)F)cc21 | 78% | u | -22% | u | -13% | 15µM*
CCOc1ccc(S(=O)(=O)N2CCCCC2)cc1NC(=O)C1=COCCO1 | -13% | 12% | 7% | u | 0% | -21%
O=C(CCN1CCCCO1)N1CCCC(Nc2ccc(F)cc2)C1 (stereo not drawn) | -3% | x | 4% | -15% | u | 12µM*
COc1ccc(C2c3ccc(O)cc3Oc3ncn4nc(-c5ccccn5)nc4c32)cc1OC (stereo not drawn) | 111% | u | 22% | 10µM* | -1% | -4%
COc1ccc2c(C)cc(=O)oc2c1C | -1% | -9% | -13% | x | -19% | 5.9µM*
CC(C)(C)c1cc(C=C(C#N)C#N)cc(C(C)(C)C)c1O | -29% | u | -13% | 2.6µM* | u | 1.5µM*
COC(=O)CN(C(=S)Nc1ccc(F)cc1)C1CC(=O)N(c2ccc(OC)cc2)C1=O (stereo not drawn) | -14% | -5% | -13% | -9% | u | 9%
CC(Oc1cccc(Cl)c1)C(=O)Nc1cc(S(=O)(=O)N2CCCCC2)ccc1N1CCOCC1 (stereo not drawn) | 11% | u | -13% | 10µM* | -1% | 10µM*
CCOCCOc1cccc(C(=O)NC(c2ccccc2)c2ccccc2)c1 | -4% | -14% | 13% | u | 2% | 2.1µM*
CCC(C)NC(=O)C1CCN(S(=O)(=O)c2ccc3c(c2)CC(C)N3C(C)=O)CC1 (stereo not drawn) | -11% | -7% | -1% | -23% | -8% | 18%
COc1ccccc1Cc1nc2ccccc2nc1SCC(=O)NCc1ccc(F)cc1 | x | x | x | x | 14% | x
SMILES | AmpC no deterg | HCV inh | AMA1 RON2 block | Pf growth 48h | AmpC inh detg | Pf growth 96h
Cc1c(C(=O)N2CC3(CC(c4cccc(NC(=O)CC(c5ccccc5)c5ccccc5)c4)=NO3)C[C@@H]2C(N)=O)cc([N+](=O)[O-])cc1[N+](=O)[O-] (stereo partly drawn) | 77% | -19% | -9% | 12µM* | -1% | u
Cc1ccc(S(=O)(=O)N2CCC(=O)N([C@H](COCc3ccc(Cl)cc3Cl)Cc3ccccc3)CC2)cc1 | x | x | -2% | x | x | x
O=C(Nc1ccc(Cl)c(Cl)c1)Nc1ccc(N2CCCC2)c(S(=O)(=O)Nc2ccccc2Cl)c1 | -57% | u | -2% | 13µM* | -12% | 3.7µM*
COCCn1nnnc1CN(CCc1ccccc1)Cc1cc2ccc(C)cc2[nH]c1=O | 49% | 0% | -6% | u | u | 10µM*
CC(=O)N1CCCc2cc(S(=O)(=O)N3CCCC(C(=O)NC(C)C)C3)ccc21 (stereo not drawn) | x | x | x | x | 2% | x
CCOc1ccc(Cl)cc1C1CC(=O)Nc2cc(OC)c(OC)c(OC)c21 (stereo not drawn) | x | x | x | x | 20% | x
CCCCOc1ccc(C(=O)N2CCC(C)CC2)cc1 | 20% | 7% | 2% | 26% | -2% | x
CCOC(=O)c1[nH]c(C)c(C(=O)OCC(=O)NCc2ccc(Cl)cc2)c1C | -11% | 9% | -8% | -13% | -4% | -19%
CN(C)CC(CCC(CN(C)C)C(=O)c1ccccc1)C(=O)c1ccccc1 (stereo not drawn) | 16% | u | 1% | 6.6µM* | 1% | 13µM*
O=C(NCCc1c[nH]c2ccccc12)C(=O)Nc1cc2c3c(c1)CC(=O)N3CCC2 | 30% | 18%[8.37 µM] | 10% | 1µM* | 1% | 2.9µM*
CC(C)(C)c1[nH]nc2c1C(c1cccnc1)C(C#N)=C(N)O2 (stereo not drawn) | -18% | 12% | 16% | -10% | 1% | u
COc1cc2nc(SCc3ccc(Cl)cc3Cl)n(Cc3cccs3)c(=N)c2cc1OC | -36% | u | -5% | u | -13% | 13µM*
O=C(CSc1nc(-c2ccc(F)cc2)cc(C(F)(F)F)n1)NCc1ccco1 | -12% | -7% | 1% | -14% | 4% | 2.1µM*
Cc1nc2ccc(NC(=O)C3CCN(S(=O)(=O)c4cccs4)CC3)cc2s1 | -8% | u | 33% | u | 0% | 9.3µM*
Cc1nn(CC(=O)Nc2ccccc2F)c(=O)c2c(C)n(-c3ccc(Cl)cc3)nc12 | x | x | x | x | -6% | x
COc1ccc(CC2(CO)CCN(Cc3cccnc3)CC2)cc1 | 11% | 5% | 15% | 10µM* | 4% | -18%
CCN(CC)CCCCN1c2ccccc2Sc2ccccc21 | 39% | u | -24% | u | 2% | -3%
CCCCN(CC)CCCNC(=O)CS(=O)(=O)Cc1nc(-c2ccc(C)cc2)oc1C | x | x | x | x | 16% | x
